# Columns and labels:
# [1] = inhibitors of PAF-induced NFkB signaling in CF airway cells, dose response, cell-based, uHTS hits, panel, cytotoxicity readout (AID 624344); details: CF bronchial epithelial cells, PAF-induced NFkB reporter inhibition, with PAF, run 1; at 79 µM (top of the series) unless noted
# [2] = as above; details: CF bronchial epithelial cells, PAF-induced NFkB reporter inhibition, with PAF, run 2; at 79 µM (top of the series) unless noted
SMILES,inhibition [1],inhibition [2]
Cc1ccc(C(=O)Nc2cccc(C(F)(F)F)c2)cc1NC(=O)c1cnnc2ccccc12,105%,88.8%
COc1ccc2nc(Nc3nc(CSc4nc5ccccc5[nH]4)cc(=O)[nH]3)nc(C)c2c1,108%,102%
Cc1ccc(C(=O)c2cncc(Br)c2)cc1,86.5%,93.4%
COc1ccccc1NC(=O)c1cc2c(CO)cnc(C)c2oc1=Nc1ccc(OC)c(OC)c1,73.4%,93.8%
COc1ccccc1-c1cc(NC=O)c2ncc(-c3ccc(F)cc3)n2c1,97.7% [at 39.5 µM],75.8% [at 39.5 µM]
O=C1Cc2c([nH]c3ccc(Br)cc23)-c2ccccc2N1,94.6%,80.1%
Cc1ccc(C(=O)c2cc([N+](=O)[O-])ccc2N2CCCCC2)c(C)c1,79.4%,54.3%
O=C(Nc1cccc(-c2cnc3ccccc3n2)c1)c1cccc(NC(=O)c2ccco2)c1,98.6%,96.6%
Nc1nc(N)nc(-c2cc(O)ccc2O)n1,105%,116%
C=C1C(=O)O[C@@H]2[C@H]3O[C@]3(C)CC/C=C(\C)CC[C@@H]12,101%,99.4%
CNc1ccc2ncc(-c3ccc(OC)c(OC)c3)n2n1,106%,118%
CC(C)C[C@H](CO)Nc1nc(Nc2cccc(Cl)c2)c2ncn(C(C)C)c2n1,112%,100%
CC1CCN(CC(CS(=O)(=O)c2ccc([N+](=O)[O-])cc2)N2CCC(C)CC2)CC1 (stereo not given),101%,104%
CCCc1nnc(NC(=O)c2nc(S(=O)(=O)Cc3ccc(C)cc3)ncc2Cl)s1,89%,86.5%
CC1CCN(Cc2c(C(=O)N/N=C/c3ccc(C(C)(C)C)cc3)nnn2-c2nonc2N)CC1,98.1%,108%
CC(=O)Oc1c(Cl)cc(N(C(C)=O)S(=O)(=O)c2ccccc2)c2ccccc12,89.7%,108%
Cc1ccnc(Nc2nc(-c3sc(C)nc3C)cs2)c1,107%,104%
Cc1ccc(Cl)cc1-c1cc(C(=O)NCc2cc(C(F)(F)F)cc(C(F)(F)F)c2)[nH]n1,84.9%,96.5%
Cc1ccc(NC(=O)/C=C/c2ccco2)nc1,95.8%,99.8%
c1ccc2c(-c3cncc4ccccc34)cncc2c1,110%,99.8%

# — PubChem BioAssay
